Measured values reported in article PMC8384837, “Expanding the binding specificity for RNA recognition by a PUF domain”.

Columns and labels:
Assay in all cases: yeast three-hybrid, YBZ-1, SC-Leu-His + 0.5 mM 3-AT, 4 days
Details in all cases: tags: N-Gal4 AD-HA kept; label: inside an RPR1-promoter hybrid RNA with tandem MS2 sites; ssRNA
[1] = target: PUM1 PUF domain R8-KHF (Homo sapiens, UniProt Q14671 828-1176, N1122K;Y1123H;Q1126F)
Outline: (§1)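 A centromeric plasmid in strain YBZ-1 co-expressed Pumilio-1 PUF domain libraries, randomized at the three base-contacting residues of each repeat, with matching RNA elements; the strain carries a LexA–MS2 coat fusion and a HIS3 reporter. After four days on SC-Leu (input) or SC-Leu-His + 0.5 mM 3-AT (selection), the repeat regions were PCR-amplified and Illumina-sequenced. The interaction score is the log change in variant frequency from input to selection, using log2 and a pseudocount of 1 where absent.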

[2] = target: T1, PUM1 PUF domain R6-LFC (Homo sapiens, UniProt Q14671 828-1176, N1043L;Y1044F;Q1047C)
T1 sequence: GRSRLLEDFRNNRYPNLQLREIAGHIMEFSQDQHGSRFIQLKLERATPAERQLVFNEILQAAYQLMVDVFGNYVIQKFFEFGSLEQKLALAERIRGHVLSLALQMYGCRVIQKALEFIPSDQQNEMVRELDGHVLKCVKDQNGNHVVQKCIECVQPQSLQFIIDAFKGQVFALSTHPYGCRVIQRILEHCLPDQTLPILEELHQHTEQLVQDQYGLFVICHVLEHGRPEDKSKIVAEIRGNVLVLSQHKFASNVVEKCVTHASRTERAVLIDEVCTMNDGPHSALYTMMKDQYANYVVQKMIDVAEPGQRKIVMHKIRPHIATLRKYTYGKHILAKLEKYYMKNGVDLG
Outline: as §1

[3] = target: PUM1 PUF domain R5-RSN (Homo sapiens, UniProt Q14671 828-1176, C1007R;R1008S;Q1011N)
Outline: as §1

[4] = target: PUM1 PUF domain R8-KYP (Homo sapiens, UniProt Q14671 828-1176, N1122K;Q1126P)
Outline: as §1

[5] = target: PUM1 PUF domain R4-RGY (Homo sapiens, UniProt Q14671 828-1176, N971R;H972G;Q975Y)
Outline: as §1

[6] = target: PUM1 PUF domain R5-RAI (Homo sapiens, UniProt Q14671 828-1176, C1007R;R1008A;Q1011I)
PUM1 PUF domain R5-RAI, sequence (Q14671 828-1176 C1007R/R1008A/Q1011I): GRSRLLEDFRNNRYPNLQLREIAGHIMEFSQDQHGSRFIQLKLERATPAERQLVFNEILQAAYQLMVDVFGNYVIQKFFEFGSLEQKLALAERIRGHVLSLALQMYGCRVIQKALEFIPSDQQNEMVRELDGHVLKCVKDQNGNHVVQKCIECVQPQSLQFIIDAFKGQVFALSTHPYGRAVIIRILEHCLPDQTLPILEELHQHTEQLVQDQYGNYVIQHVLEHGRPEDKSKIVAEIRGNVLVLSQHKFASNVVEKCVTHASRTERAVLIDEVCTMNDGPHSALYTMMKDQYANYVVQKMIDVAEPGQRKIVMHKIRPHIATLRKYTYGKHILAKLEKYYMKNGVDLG
Outline: as §1

[7] = target: PUM1 PUF domain R3-THE R4-TFR R7-NPG (Homo sapiens, UniProt Q14671 828-1176, C935T;R936H;Q939E;N971T;H972F;Q975R;S1079N;N1080P;E1083G)
PUM1 PUF domain R3-THE R4-TFR R7-NPG, sequence (Q14671 828-1176 C935T/R936H/Q939E/N971T/H972F/Q975R/S1079N/N1080P/E1083G): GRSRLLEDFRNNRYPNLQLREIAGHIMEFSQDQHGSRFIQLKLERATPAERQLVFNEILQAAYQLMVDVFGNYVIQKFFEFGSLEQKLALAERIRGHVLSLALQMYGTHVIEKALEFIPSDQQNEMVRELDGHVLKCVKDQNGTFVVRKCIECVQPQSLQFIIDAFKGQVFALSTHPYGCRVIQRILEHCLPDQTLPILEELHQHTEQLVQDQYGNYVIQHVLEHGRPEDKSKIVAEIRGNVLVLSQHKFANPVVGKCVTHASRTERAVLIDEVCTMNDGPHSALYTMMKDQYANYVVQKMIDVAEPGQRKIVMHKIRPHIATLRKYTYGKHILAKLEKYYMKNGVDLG
Outline: as §1

[8] = target: PUM1 PUF domain R3-KPG (Homo sapiens, UniProt Q14671 828-1176, C935K;R936P;Q939G)
Outline: as §1

[9] = target: PUM1 PUF domain R3-DNE (Homo sapiens, UniProt Q14671 828-1176, C935D;R936N;Q939E)
PUM1 PUF domain R3-DNE, sequence (Q14671 828-1176 C935D/R936N/Q939E): as the sequence (Q14671 828-1176 C1007R/R1008A/Q1011I) above, with C108D, R109N, Q112E, R180C, A181R, I184Q counted along it
Outline: as §1

[10] = target: PUM1 PUF domain R3-YRG (Homo sapiens, UniProt Q14671 828-1176, C935Y;Q939G)
PUM1 PUF domain R3-YRG, sequence (Q14671 828-1176 C935Y/Q939G): as the sequence (Q14671 828-1176 C1007R/R1008A/Q1011I) above, with C108Y, Q112G, R180C, A181R, I184Q counted along it
Outline: as §1

Question: For “GGCUAGAACUAGUGGAUCCCCCGGCGCCCGGCGGCUCGAGCCCGGGUAAGGGUAAAUAGUCUGCAUGCCGCCGGGCGCCAUGCCUGCAGGUCGACUCUAGAAAACAUG”, which binding signal [1] is on record?
Answer: The binding signal was 2.25 log2 enrichment (interaction score).

Question: Which binding signal [2] does the source give for “GGCUAGAACUAGUGGAUCCCCCGGCGCCCGGCGGCUCGAGCCCGGGUAAGUGUAAAUAGUCUGCAUGCCGCCGGGCGCCAUGCCUGCAGGUCGACUCUAGAAAACAUG” here?
Answer: Its binding signal is 3.09 log2 enrichment (interaction score).

Question: What about the binding signal [3] of the same sequence?
Answer: The binding signal was 0.8 log2 enrichment (interaction score).

Question: And the binding signal [4]?
Answer: Its binding signal is 4.91 log2 enrichment (interaction score).

Question: What about the binding signal [5] of the same sequence?
Answer: The binding signal was 5.07 log2 enrichment (interaction score).

Question: Which results are given for “GGCUAGAACUAGUGGAUCCCCCGGCGCCCGGCGGCUCGAGCCCGGGUAAGUGUCAAUAGUCUGCAUGCCGCCGGGCGCCAUGCCUGCAGGUCGACUCUAGAAAACAUG”?
Answer: binding signal [3]: 3.76 log2 enrichment (interaction score); binding signal [6]: 0.78 log2 enrichment (interaction score)

Question: “GGCUAGAACUAGUGGAUCCCCCGGCGCCCGGCGGCUCGAGCCCGGGUAAGUUUACGUAGUCUGCAUGCCGCCGGGCGCCAUGCCUGCAGGUCGACUCUAGAAAACAUG” was tested. Which binding signal [7] did it give?
Answer: The binding signal was 5.28 log2 enrichment (interaction score).

Question: How did the binding signal [8] turn out when “GGCUAGAACUAGUGGAUCCCCCGGCGCCCGGCGGCUCGAGCCCGGGUAAGUGUAAUUAGUCUGCAUGCCGCCGGGCGCCAUGCCUGCAGGUCGACUCUAGAAAACAUG” was run?
Answer: The binding signal was 4.43 log2 enrichment (interaction score).

Question: “GGCUAGAACUAGUGGAUCCCCCGGCGCCCGGCGGCUCGAGCCCGGGUAAGUGUUAAUAGUCUGCAUGCCGCCGGGCGCCAUGCCUGCAGGUCGACUCUAGAAAACAUG” was tested. Which binding signal [3] did it give?
Answer: Its binding signal is 3.26 log2 enrichment (interaction score).

Question: And the binding signal [6]?
Answer: Its binding signal is 2.49 log2 enrichment (interaction score).

Question: Which results are given for “GGCUAGAACUAGUGGAUCCCCCGGCGCCCGGCGGCUCGAGCCCGGGUAAGUGUAAGUAGUCUGCAUGCCGCCGGGCGCCAUGCCUGCAGGUCGACUCUAGAAAACAUG”?
Answer: binding signal [9]: 3.35 log2 enrichment (interaction score); binding signal [10]: 3.84 log2 enrichment (interaction score)
